Assay results: PubChem BioAssay AID624297 (National Center for Advancing Translational Sciences (NCATS), 2012)
In all, about 340,000 compounds went through this assay and about 6,200 (1.8%) were called active. About 10% were inconclusive and are not listed. Calls come from the whole dose curve; as a rule, active = well fitted activation curve with a large enough effect; inconclusive = small, poorly fitted or top-dose-only effect; inactive = no such curve, though single readings can be large or run the other way. What follows is part of a selection rich in actives, with near analogues and random picks from the rest.

test: A quantitative high throughput screen for small molecules that induce DNA re-replication in SW480 colon adenocarcinoma cells.; note: nearly all actives have a fitted effect of over 55% in size; for re-replication activation: % of control where 0% means no effect; conditions: Hoechst DNA content imaging, 48 h; series mostly up to 46.1 µM; re-replication activation: at the top concentration
Method in brief: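 250 cells/well; 23 nL cpd via pin tool; 48 hr, 37 C, 5% CO2; Hoechst 40 min; imager read of total nuclear intensity, ex 405/em 500-530 nm.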
Potency is the fitted concentration of half-maximal effect.

Structure (SMILES) | re-replication activation | Potency
Cc1ccc(S(=O)(=O)N2CCN(C(=O)COC(=O)/C=C/c3cccc(Cl)c3)CC2)c(C)c1 | -5.89% (inactive) | –
O=C(COC(=O)c1cccc(Cl)c1)NC(=O)NCc1ccccc1 | -1.83% (inactive) | –
O=C1c2cccc3c([N+](=O)[O-])ccc(c23)C(=O)N1CC1CCCO1 (stereo not given) | – | 5.8 µM (active)
Cc1cc(C(=O)Nc2ccccc2N2CCOCC2)c2ccccc2n1 | -21.9% (inactive) | –
CC(CN1CCC(n2nccc2NC(=O)C2CCCC2)CC1)c1ccccc1 (stereo not given) | -4.86% (inactive) | –
C=CCn1c(SCc2c(C)noc2C)nc2sc3c(c2c1=O)CCC(C)C3 (stereo not given) | – | 9.2 µM (active)
O=C1C2C3C=CC(C3)C2C(=O)N1c1ncc([N+](=O)[O-])s1 (stereo not given) | -1.99% (inactive) | –
CCCN(CCC)S(=O)(=O)c1cc2c(cc1Br)CCN2C(=O)CC | -0.545% (inactive) | –
CCCC(O)(c1ccccc1)C(c1ccccc1)c1ccccn1 (stereo not given) | -10.4% (inactive) | –
COc1ccc(/C=C2\N=C3CCCN3C2=O)cc1 | -18.8% (inactive) | –
COc1cccc(CNc2nc(C(F)(F)F)nc3ccccc23)c1 | 33.5% (inactive) | –
O=C(Nc1cccc2ncccc12)c1ccc(-c2ccc(Cl)cc2Cl)o1 | 0.657% (inactive) | –
O=C(CC(O)(C(F)(F)F)C(F)(F)F)Nc1ccc(Cl)c(Cl)c1 | – | 14.6 µM (active)
Cc1ccc(S(=O)(=O)N(CC(=O)Nc2cccc([N+](=O)[O-])c2)Cc2ccc(Cl)cc2)cc1 | – | 8.2 µM (active)
O=C(NCCc1ccccc1)c1cccc(NC(=O)c2ccccc2)c1 | -30.1% (inactive) | –
COc1ccc(C(=O)CC(=O)C(=O)Nc2cc([N+](=O)[O-])ccc2OC)cc1 | -3.76% (inactive) | –
CCCCOc1ccc(C(=O)NN2CCN(C)CC2)cc1 | 3.08% (inactive) | –
Cc1cccc(C)c1NC(=O)C(Cl)C(=O)c1ccccc1 (stereo not given) | – | 16.4 µM (active)
Nc1ccc2nc3c(=O)[nH]c(=S)[nH]c3nc2c1 | – | 4.61 µM (active)
COc1cc(NC(=O)COC(=O)c2cc(S(=O)(=O)N3CCOCC3)ccc2F)cc(OC)c1 | 2.2% (inactive) | –
Cc1cc(C)nc(SCC(=O)N(C)C)n1 | -6.02% (inactive) | –
O=C1OC(Cc2ccccc2)C(c2ccccc2)C1=O (stereo not given) | -2.6% (inactive) | –
Cc1ccc(S(=O)(=O)N2CCN(C(=O)Cn3c(=O)cnc4ccccc43)CC2)c(C)c1 | -2.69% (inactive) | –
O=C(NN1C(=O)C2C(C1=O)C1C=CC2C12CC2)c1ccccc1Cl (stereo not given) | -0.766% (inactive) | –

Structure (SMILES) | re-replication activation | Potency
COc1cc2c(cc1OC)C1C(=O)c3cc(OS(C)(=O)=O)c(OC)cc3C1N(C)C2=O (stereo not given) | – | 7.31 µM (active)
Cc1nc(Cl)cc(N/N=C/c2ccccc2)n1 | -0.738% (inactive) | –
COc1ccc2c(C(=O)c3ccc(C)cc3)n(CCC(N)=O)[n+]([O-])c2c1 | 1.41% (inactive) | –
CC(=O)c1ccc2c(c1)c1ccccc1n2CC(C)C | -4.69% (inactive) | –
COc1ccc(C)cc1S(=O)(=O)N(CC(=O)Nc1cccc([N+](=O)[O-])c1)c1ccc(C)cc1 | -5.43% (inactive) | –
CC(C)C[C@H]1CN([C@@H](CC(C)C)CN2CCC[C@@H]2CN2C(=O)C(=O)NC[C@@H]2Cc2ccccc2)C(=O)C(=O)N1CCc1ccccc1 | 12.5% (inactive) | –
COC1C(CO)OC(n2cnc3c(=S)nc(N)[nH]c32)C1O (stereo not given) | -3.09% (inactive) | –
CSCCC(NS(=O)(=O)c1ccc(C)cc1)C(=O)N(C)CC(=O)Nc1ccccc1Br (stereo not given) | -3.06% (inactive) | –
COC(=O)c1c(NC(=O)C2CC(C)=C(C)CC2C(=O)O)sc2c1CCCCC2 (stereo not given) | -9.14% (inactive) | –
O=C(COC(=O)c1c2c(nc3ccccc13)CCCC2)c1ccc(Br)s1 | -0.727% (inactive) | –
CC(C)(C)OC(=O)NNc1c2ccccc2nc2ccccc12 | 18.8% (inactive) | –
COc1ccc(CNCCCn2cnc3c(OCc4ccccc4)ncnc32)cc1 | -0.249% (inactive) | –
CN(c1ccccc1)S(=O)(=O)c1ccc(C(=O)N2CCN(c3ccccc3Cl)CC2)cc1 | 1.06% (inactive) | –
CCCOc1ccc(C(=O)CCC(=O)OC(C)C(=O)Nc2ccc(NC(C)=O)cc2)cc1 (stereo not given) | -6.44% (inactive) | –
Cc1cccc(N(CC(=O)N=Nc2c(O)[nH]c3ccccc23)S(C)(=O)=O)c1C | -0.526% (inactive) | –
Cc1nc2ccc(NC(=O)c3cccc(S(=O)(=O)N4CCOCC4)c3)cc2s1 | 3.07% (inactive) | –
O=C(NCc1ccccc1)c1cccc(NC(=O)C2CCCCC2)c1 | -9.55% [at 9.22 µM] (inactive) | –
CCOC(=O)c1ccccc1NS(=O)(=O)c1c(C)nc2sccn2c1=O | -10.1% (inactive) | –
CCOC(=O)c1c(C)c(C(=O)NCCc2ccc(S(N)(=O)=O)cc2)c(C)n1CC | -3.88% (inactive) | –
COc1cc2[nH]c(=O)n(Cc3ccc(C(=O)NC4CCN(Cc5ccccc5)CC4)cc3)c(=O)c2cc1OC | 0.862% (inactive) | –
CN(CC(=O)NCCc1ccc(S(N)(=O)=O)cc1)CC(=O)Nc1ccc(Cl)cc1 | -4.05% (inactive) | –
Nc1cc2c(cc1Br)-c1ccc(F)cc1C2=O | -4.87% (inactive) | –
Cc1cccn2c(=O)c3cc(C#N)c(=NC(=O)c4cccnc4)n(CC4CCCO4)c3nc12 (stereo not given) | – | 18.4 µM (active)
COc1ccc(Nc2cc(=O)oc3ccccc23)cc1 | – | 5.17 µM (active)

Structure (SMILES) | re-replication activation | Potency
CC1CN(C(=O)c2ccc([N+](=O)[O-])s2)CC(C)O1 (stereo not given) | -11.6% (inactive) | –
CCCNC(=S)NC1CC2CCCC(C1)N2CC(C)C (stereo not given) | – | 20.6 µM (active)
COc1ccc(-c2c(C)cc3oc(=O)cc(-c4ccccc4)c3c2C)cc1F | 40.3% (inactive) | –
CCCCOc1ccc(C(=O)NCC(=O)OCC(=O)c2c(N)n(C)c(=O)n(C)c2=O)cc1 | -0.586% (inactive) | –
Cc1ccc(CNC(=O)CCNC(=O)Cn2ccc3ccccc3c2=O)cc1 | 9.14% (inactive) | –
CC(C)n1cnc2c(NCc3ccccc3)cc(OCC3CCN(C)CC3)cc21 | 9.3% (inactive) | –
Nc1ccc2c(c1)C(O)c1ccc(Cl)cc1-2 (stereo not given) | 21.7% (inactive) | –
CCN(CC(=O)Nc1c(F)cccc1F)C(=O)Cc1cccs1 | -73.1% (inactive) | –
Cc1cc(C(=O)OCC(=O)NCc2ccco2)c(C)n1-c1ccccc1 | – | 7.31 µM (active)
Cc1ccc(S(=O)(=O)N2CCCCC2)cc1NC(=O)CCNC(=O)c1ccccc1 | 17% (inactive) | –
Cc1nc(SCc2ccc(F)cc2)c([N+](=O)[O-])[nH]1 | -1.87% (inactive) | –
O=C(c1cc(=O)c2ccccc2o1)N1CCN(c2ccccc2)CC1 | -6.89% (inactive) | –
Nc1nnc2c(C(F)(F)F)nc3ccccc3n12 | 6.87% (inactive) | –
NS(=O)(=O)c1ccc(CCNc2nc(C(F)(F)F)nc3ccccc23)cc1 | -3.72% (inactive) | –
FC(F)(F)c1nnc2ccc(N3CCN(c4ccccc4)CC3)nn12 | 0.3% (inactive) | –
C[C@@H]1CN([C@H](C)CO)C(=O)c2cc(NC(=O)NC3CCCCC3)ccc2O[C@H]1CN(C)S(C)(=O)=O | -8.58% (inactive) | –
CCOC(=O)c1c(S(=O)(=O)Nc2ccc(CN3CCC(C)CC3)cc2)c(C)n(C)c1C | 1.49% (inactive) | –
COc1ccc(NS(=O)(=O)c2cc(NC(=O)c3ccc(S(=O)(=O)N(C)C)cc3)ccc2N2CCOCC2)cc1 | 4.03% (inactive) | –
O=C(NC(Nc1nc2ccc([N+](=O)[O-])cc2s1)(C(F)(F)F)C(F)(F)F)c1ccccc1 | – | 20.6 µM (active)
COc1ccc(-c2cc(-c3ccc(N)cc3)nc(N)c2C#N)cc1OC | – | 23.1 µM (active)
COc1ccc2nc(N3C(=O)C(O)=C(C(=O)c4ccco4)C3c3ccco3)sc2c1 (stereo not given) | -4.84% (inactive) | –
COc1ccc(/C=C/C(=O)Nc2cccnc2)cc1OC | -1.89% (inactive) | –
Cc1ccn(CCC(=O)N2c3ccccc3CC2C)n1 (stereo not given) | 3.35% (inactive) | –
Nc1nonc1-n1nnc(C(=O)N/N=C/c2cc(Br)ccc2O)c1CSC1=NCCS1 | – | 13 µM (active)

Structure (SMILES) | re-replication activation | Potency
O=C1CC[C@@H]2CC3(C[C@@H]4CCN1[C@H]24)Nc1cc([N+](=O)[O-])ccc1NC3=NC1CCCCC1 (stereo not given in full) | -13.5% (inactive) | –
COc1ccc(S(=O)(=O)N(CC(=O)N/N=C/c2ccccc2C(=O)O)c2ccccc2OC)cc1 | -2.38% (inactive) | –
CCOc1cc2c(cc1OCC)C(C(=O)O)C(c1ccc(OC)c(O)c1)N(C)C2=O (stereo not given) | -13.5% [at 9.22 µM] (inactive) | –
CCC1(C)COC(c2ccc(OC)c(OC)c2)OC1 (stereo not given) | -7.45% (inactive) | –
Cc1noc(C)c1C(=O)NCCc1ccc(S(N)(=O)=O)cc1 | -15.5% (inactive) | –
Cc1ccc(-c2nn(-c3ccc(F)cc3)cc2C(=O)NCC(c2cccs2)N2CCOCC2)cc1 (stereo not given) | – | 23.1 µM (active)
Cn1c(NC(=O)c2ccccc2)nc2ccccc21 | -10.1% (inactive) | –
O=C1NC(=O)C(CCc2ccccc2)(c2ccccc2)N1 (stereo not given) | 2.24% (inactive) | –
CC(=O)Nc1ccc(Nc2c3ccccc3nc3ccccc23)cc1 | – | 18.4 µM (active)
COc1ccc(-c2c(C)cc3oc(=O)cc(-c4ccccc4)c3c2C)cc1OC | 14.2% (inactive) | –
CCCn1c(=O)c(-c2ccccc2)c(O)c2ccccc21 | -4.27% (inactive) | –
Cc1cc(NC(=O)CN2C(=O)NC(CC(C)C)C2=O)no1 (stereo not given) | -8.09% (inactive) | –
Nc1nc(-c2sc3nc4c(cc3c2N)CCCC4)nc(N2CCOCC2)n1 | – | 10.3 µM (active)
CCOc1ccc(C2C(C(=O)NC)=C(C)Nc3nc4ccccc4n32)cc1OC (stereo not given) | -12.1% (inactive) | –
CC(=O)Nc1nonc1-c1nc2ccccc2n1Cc1ccccn1 | -18.9% (inactive) | –
CC1CCCCC12NC(=O)N(CC(=O)OCc1c(F)cccc1Cl)C2=O (stereo not given) | -2.6% (inactive) | –
O=C(NCCN1CCOCC1)c1ccc2c(c1)N(Cc1ccc(Cl)cc1)CCS2 | -2.43% (inactive) | –
c1ccc(-c2cc3c(NCC4COc5ccccc5O4)ncnc3s2)cc1 (stereo not given) | – | 18.4 µM (active)
Cc1cc(C)nc(SCC(=O)c2ccc(Cl)cc2)n1 | -3.92% (inactive) | –
O=C1C(Cl)=C(Oc2ccccc2)C(=O)c2ccccc21 | – | 2.06 µM (active)
COc1cccc(NC(=O)CSc2nnc(C3CCCCC3)n2N)c1 | -7.72% (inactive) | –
CC(=O)Nc1ccc(Nc2cc(C)nc(Nc3ccc(NC(C)=O)cc3)n2)cc1 | 9.33% (inactive) | –
CC(CN1CCOCC1)c1ccccc1 (stereo not given) | -17.3% (inactive) | –
